Source: PubChem BioAssay (Tox21)
Inconclusive results are not listed. Active and inactive are the calls of the source. Calls follow the shape of the dose curve; as a rule, active = well fitted cell-killing curve with a large enough effect in the repeat runs; inconclusive = weak or mixed curves, or effect the other way; inactive = no such curve, though single readings can be large or run the other way.

experiment: qHTS assay to identify small molecule antagonists of the thyroid receptor (TR) signaling pathway - cell viability counter screen (AID 743064); settings: GH3.TRE-Luc viability, CellTiter-Fluor, 24 h; series mostly up to 70.3 µM; activity change, negative = cytotoxic: at the top concentration; also: nearly all actives have a fitted effect of over 50% in size
How it was run: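 GH3.TRE-Luc rat pituitary cells carrying a TRE-luciferase reporter were treated with compound plus 1 nM T3 (final) for 23.5 h at 37 °C. Viability was then read in the same wells by CellTiter-Fluor fluorescence after a further 30 min.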
% is scaled to controls: 0 for no effect and ±100 for the full control effect; potency is read from the fitted curve at half-maximal effect.

Row | SMILES | activity change, negative = cytotoxic | Potency
1 | Brc1cc(Br)c(Oc2cc(Br)c(Br)cc2Br)cc1Br | -9.24% (inactive) | –
2 | CC1CC(C)C(=O)C1=O (stereo not given) | -1.31% (inactive) | –
3 | O=C=Nc1cccc(C(F)(F)F)c1 | – | 60.7 µM (active)
4 | CCCCN1CCCC1C(=O)Nc1c(C)cc(C)cc1C (stereo not given) | -12.6% (inactive) | –
5 | O=C(OCC(O)CO)c1ccccc1Nc1ccnc2cc(Cl)ccc12 (stereo not given) | -16.1% [at 32.5 µM] (inactive) | –
6 | CCCCCCCCN | -2.01% (inactive) | –
7 | O=Cc1c2ccccc2c(Cl)c2ccccc12 | 3.21% (inactive) | –
8 | CCC=CC#N | 15.3% (inactive) | –
9 | C=CC(=O)[O-].C=CC(=O)[O-].[Zn+2] | 29.5% (inactive) | –
10 | CC(C)=CCC1C(=O)N(c2ccccc2)N(c2ccccc2)C1=O | -46.7% (inactive) | –
11 | CO/N=C(/C(=O)N[C@@H]1C(=O)N2C(C(=O)O)=C(COC(N)=O)CS[C@H]12)c1ccco1 | – | inactive
12 | C=C1CCC2CC1C2(C)C (stereo not given) | -1.94% (inactive) | –
13 | Cc1ccc(OC(=O)c2ccccc2O)cc1 | 5.33% (inactive) | –
14 | O=C(O)CCC(=O)C(=O)O | – | inactive
15 | C=C1c2cccc(O)c2C(O)=C2C(=O)[C@]3(O)C(O)=C(C(N)=O)C(=O)[C@@H](N(C)C)[C@@H]3[C@@H](O)[C@H]12 | 14.7% [at 32.5 µM] (inactive) | –
16 | CC(C)C=O | -0.0022% [at 95 µM] (inactive) | –
17 | CN1C(C(=O)Nc2ccccn2)=C(O)c2sccc2S1(=O)=O | 2.94% [at 32.5 µM] (inactive) | –
18 | Cc1cscn1 | 6.7% (inactive) | –
19 | CCC(OCCCOC)OC(C)=O (stereo not given) | -13.8% [at 95 µM] (inactive) | –
20 | CC/C=C1/OC(=O)c2ccccc21 | 4.1% (inactive) | –

Row | SMILES | activity change, negative = cytotoxic | Potency
21 | CCOC(=O)C1=C(C)NC(C)=C(C(=O)OC)C1c1cccc(Cl)c1Cl (stereo not given) | – | 18.8 µM (active)
22 | COc1cc(N)c(Cl)cc1C(=O)NC1CCN(CCCOc2ccc(F)cc2)CC1OC (stereo not given) | – | 11.4 µM (active)
23 | C=C(C)C(=O)OCCOCCOC(=O)C(=C)C | 16.5% (inactive) | –
24 | CC(=O)Oc1ccc([N+](=O)[O-])cc1CCl | – | 30.6 µM (active)
25 | O=C(Nc1cccc2c(=O)cc(-c3nn[nH]n3)oc12)c1ccc(OCCCCc2ccccc2)cc1 | -8.84% (inactive) | –
26 | Cc1ccccc1N=C(N)Nc1ccccc1C | -21.3% (inactive) | –
27 | CCOC(=O)OC(C)OC(=O)[C@@H]1N2C(=O)[C@@H](NC(=O)[C@H](N)c3ccccc3)[C@H]2SC1(C)C (stereo not given in full) | 13.9% [at 32.5 µM] (inactive) | –
28 | CC1=Nc2ccc3ccccc3c2C1(C)C | 0.72% (inactive) | –
29 | CC(C)c1nc(CN(C)C(=O)N[C@H](C(=O)N[C@@H](Cc2ccccc2)C[C@H](O)[C@H](Cc2ccccc2)NC(=O)OCc2cncs2)C(C)C)cs1 | – | 15 µM (active)
30 | CC1=C(CC=O)C(C)(C)CCC1 | -0.383% (inactive) | –
31 | O=C(/C=C/c1ccccc1)OCCc1ccccc1 | 20.1% (inactive) | –
32 | CN1C(=O)OC(C)(C)C1=O | 11.4% (inactive) | –
33 | CCN(CC)CCNC(=O)COc1ccc(OC)cc1 | 14.6% (inactive) | –
34 | CC1CC(OC(=O)C(O)c2ccccc2)CC(C)(C)N1C (stereo not given) | – | inactive
35 | Cc1ccc(CO)cc1 | 8.37% [at 95 µM] (inactive) | –
36 | NC1[C@H]2CN(c3nc4c(cc3F)c(=O)c(C(=O)O)cn4-c3ccc(F)cc3F)C[C@@H]12 (stereo not given in full) | – | 26.6 µM (active)
37 | CC(CO)CO | 9.48% [at 95 µM] (inactive) | –
38 | O=C1c2ccccc2C(=O)C1c1nc2ccccc2c(Br)c1O | -1.06% (inactive) | –
39 | CC(C)(O)c1ccc(CNC(=O)c2cccnc2Oc2ccc3nonc3c2)cc1 | -12.6% (inactive) | –
40 | CCCCCCCCCCC(=O)O | -0.983% [at 95 µM] (inactive) | –
